Source: PubChem BioAssay (NCATS)
Records with an inconclusive call do not appear. Calls of active or inactive are those of the source. The call rests on the fitted dose curve; in most records, active means well fitted inhibition curve with a large enough effect; inconclusive means small, poorly fitted or top-dose-only effect; inactive means flat fitted curve, though single readings scatter.

What was measured:
Assay in all cases: qHTS profiling for inhibitors of Plasmodium falciparum proliferation (AID 504749); further: nearly all actives have a fitted effect of over 60% in size
Settings in all cases: P. falciparum in erythrocytes, SYBR Green DNA, 72 h; series mostly up to 28.7 µM
CP250 = test system: CP250
How it was run: (§1)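 SYBR Green fluorescence (ex 485 nm, em 535 nm) reports parasite DNA after 72 h compound exposure of infected red cells at 0.3% parasitemia, 2.5% hematocrit; signal normalized to 0.29 uM artemisinin and vehicle wells.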

CP252 = test system: CP252
How it was run: as §1

CP256 = test system: CP256
How it was run: as §1

CP262 = test system: CP262
How it was run: as §1

CP265 = test system: CP265
How it was run: as §1

CP268 = test system: CP268
How it was run: as §1

CP269 = test system: CP269
How it was run: as §1

CP286 = test system: CP286
How it was run: as §1

CP291 = test system: CP291
How it was run: as §1

CP297 = test system: CP297
How it was run: as §1

CP305 = test system: CP305
How it was run: as §1

CP315 = test system: CP315
How it was run: as §1

CP325 = test system: CP325
How it was run: as §1

CP329 = test system: CP329
How it was run: as §1

CP335 = test system: CP335
How it was run: as §1

DFO2036 = test system: DFO2036
How it was run: as §1

DIV17 = test system: DIV17
How it was run: as §1

DIV30 = test system: DIV30
How it was run: as §1

Dd2 = test system: Dd2
How it was run: as §1

ECU = test system: ECU
How it was run: as §1

FAB9 = test system: FAB9
How it was run: as §1

GB4 = test system: GB4
How it was run: as §1

HB3 = test system: HB3
How it was run: as §1

JCK = test system: JCK
How it was run: as §1

N140 = test system: N140
How it was run: as §1

P93_24 = test system: P93_24
How it was run: as §1

P94_40 = test system: P94_40
How it was run: as §1

PAD = test system: PAD
How it was run: as §1

PC49 = test system: PC49
How it was run: as §1

SC27B = test system: SC27B
How it was run: as §1

TAB109 = test system: TAB109
How it was run: as §1

TAB113 = test system: TAB113
How it was run: as §1

TAB165 = test system: TAB165
How it was run: as §1

Measured: Potency

CO[C@H]1[C@@H](O)CC(OC2[C@@H](O)CC(OC3[C@@H](O)C[C@H](OC4CC[C@@]5(C)C(CCC6C5CC(O)[C@]5(C)[C@H](C7=CC(=O)OC7)CCC65O)C4)O[C@@H]3C)O[C@@H]2C)O[C@@H]1C (stereo partly drawn)
inactive: CP250 | CP252 | CP256 | CP262 | CP265 | CP268 | CP269 | CP286 | CP291 | CP297 | CP305 | CP315 | CP325 | CP329 | CP335 | DFO2036 | DIV17 | DIV30 | Dd2 | ECU | FAB9 | GB4 | HB3 | JCK | N140 | P93_24 | P94_40 | PAD | PC49 | SC27B | TAB109 | TAB113 | TAB165
